Sampled rows, rich in hits. Any-hit rate of the full collection: about 0.9%.
APEX1 inh – blocks human APE1 abasic DNA cleavage | P27695 | recombinant APE1, TAMRA/BHQ-2 abasic DNA cleavage fluorescence | Potency, µM (top dose mostly 65.8 µM), without a hit: top-dose activity change, negative = inhibition, hits mostly inhibitors | 350,000 tested, 0.35% active | AID 2517;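 note: plate controls were vehicle for no effect and reference inhibitor for full effect; nearly all actives have a fitted effect of over 55% in size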
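Step 1: APE1 (0.75 nM) with compound, 15 min RT. Step 2: add 50 nM fluorophore/quencher THF duplex. Step 3: three fluorescence reads 60 s apart (525/598 nm); read 3 minus read 1 = reaction progress.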
BLM inh – blocks DNA unwinding by human BLM helicase; recombinant BLM DNA unwinding, fluorescence dequenching; Potency, µM (series often up to 56.1 µM), for inactives: at the highest dose activity change, negative = inhibition, most hits filed as inhibitors; 350,000 tested, 0.2% active; AID 2528;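 note: plate controls were vehicle for no effect and no enzyme for full effect; nearly all actives have a fitted effect of over 35% in size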
TexasRed fluor – Texas Red fluorescence interference in TRb-SRC2 counter-screen. TRb/SRC2 Texas Red total fluorescence interference. Potency, µM (highest dose often 106 µM), inactives show at the top dose fluorescence change, negative = quenching. 280,000 tested, 0.29% active; active = well fitted curve in either direction with a large enough effect; inconclusive = small, poorly fitted or top-dose-only effect
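Human TRβ ligand-binding domain (0.6 uM) and Texas Red SRC2 peptide (20 nM) in Tris buffer with 1 uM T3 and 5% DMSO were incubated with pinned compound for 5 hr at ambient temperature. Total fluorescence was computed as S + 2P (555/632 nm).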
RGS12 GoLoco inh – blocks human Gai1 binding to RGS12 GoLoco peptide, red readout. Potency, µM (highest dose often 61.6 µM), inactives show top-dose activity, negative = inhibition, usual class: inhibitors. P63096. Gai1:RGS12 GoLoco peptide FP, rhodamine, 10 min. 230,000 tested, 0.44% active. AID 880; active = well fitted inhibition curve with a large enough effect, not every such curve was filed as active; inactive = no such curve, though single readings can be large or run the other way; note: nearly all actives have a fitted effect of over 30% in size
TRb-SRC2 inh – inhibitors of human thyroid hormone receptor beta-SRC2 interaction; AID 1469; 280,000 tested, 0.065% active; Potency, µM (highest dose often 106 µM), without a hit: top-dose activity change, negative = inhibition, hits mostly inhibitors; P10828; TRbeta-SRC2 peptide binding, fluorescence polarization; receptor liganded with 1 µM T3;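 note: plate controls were bound peptide for no effect and peptide without receptor for full effect; nearly all actives have a fitted effect of over 50% in size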
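Compounds were added to 0.6 uM TRb ligand-binding domain and 20 nM Texas Red-labeled SRC2 peptide in Tris buffer containing 1 uM T3, incubated 5 hr at ambient temperature, then read by fluorescence polarization.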
RECQ1 inh-1 – blocks DNA unwinding by human RECQ1 | P46063 | RECQ1 DNA unwinding, red fluorescence kinetic read | Potency, µM (titrated, usually from 57.3 µM), inactives show at the top dose activity, negative = inhibition, usual class: inhibitors | 240,000 tested, 0.54% active | AID 2549;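 note: plate controls were vehicle for no effect and no enzyme for full effect; nearly all actives have a fitted effect of over 30% in size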
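RECQ1T1 50 nM; forked duplex (20 bp + 30-nt ss tails) 200 nM, ATP 2 mM final; pH 8.0, 2 mM MgCl2, 2.5 ug/ml poly(dI-dC); 15 min compound preincubation; discontinuous kinetic read over 2 h at RT.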
RECQ1 inh conf – confirmation of human RECQ1 helicase inhibitors; shares compounds with RECQ1 inh-1; RECQ1 helicase DNA unwinding, fluorescence; Potency, µM (highest dose often 229 µM), without a hit: at the highest dose activity change, negative = inhibition, most hits filed as inhibitors; 610 tested, 28% active; AID 2708; note: nearly all actives have a fitted effect of over 45% in size
ADP FP counter – ADP displacement flagged in RECQ1 inhibitor counter-screen. shares compounds with RECQ1 inh-1. ADP fluorescence polarization displacement counterscreen. Potency, µM (doses to about 228 µM), inactives show at the top dose activity change, negative = inhibition, actives largely listed as inhibitors. 530 tested, 27% active; note: nearly all actives have a fitted effect of over 45% in size
RECQ1 inh-2 – RECQ1 helicase inhibition confirmed, round 2. AID 504841. Potency, µM (doses to about 119 µM), without a hit: top-dose activity, negative = inhibition, usual class: inhibitors. shares compounds with RECQ1 inh-1. recombinant RECQ1 DNA unwinding, red fluorescence. 1,100 tested, 15% active; note: nearly all actives have a fitted effect of over 50% in size
* hit, by the source's call; [ ] = another dose, or the depositor's remark. Unless noted, calls come from the whole dose curve; as a rule, active = well fitted curve in the direction sought with a large enough effect; inconclusive = small, poorly fitted or top-dose-only effect, or another doubt; inactive = no such curve, though single readings can be large; an effect the other way counts as inactive or inconclusive. Unless noted, % is set by controls: 0 for no effect and ±100 for the full control effect; potency is the fitted concentration of half-maximal effect.

Screening C#Cc1ccc([C@@H]2C=C(C(=O)OCC=C)O[C@H](OCC)[C@H]2CCCO)cc1 returned APEX1 inh -0.3%, BLM inh 3.6%, TexasRed fluor -1.9%, RGS12 GoLoco inh -1.3%, TRb-SRC2 inh -0.4% and RECQ1 inh-1 -14.5%.
`O=C1/C(=C/c2cccs2)SC(=S)N1NS(=O)(=O)c1ccccc1` gave APEX1 inh -4.6%, BLM inh -7.5%, TexasRed fluor -3.3%, RGS12 GoLoco inh -5.8%, TRb-SRC2 inh 7.9% and RECQ1 inh-1 10.6%.
Screening O=C(Cc1cccs1)NC1C(=O)N2C(C(=O)[O-])=C(C[n+]3ccccc3)CSC12 (stereo unspecified) returned BLM inh -22.1%, TexasRed fluor 1.5%, RGS12 GoLoco inh 18.2%, TRb-SRC2 inh 8.0%, RECQ1 inh-1 inconclusive, RECQ1 inh conf inconclusive and ADP FP counter 6.31µM*.
Screening COc1ccccc1N1CCN(S(=O)(=O)c2cc(C(=O)Nc3ccc(Oc4ccccc4)cc3)ccc2F)CC1 returned BLM inh -6.4%, TexasRed fluor -0.7% and TRb-SRC2 inh -2.9%.
For C=CCN1C=C/C(=C\C=C(C#N)C#N)c2ccccc21 the results were APEX1 inh 11.9%, BLM inh -2.0%, TexasRed fluor -0.8%, RGS12 GoLoco inh 178.7%, TRb-SRC2 inh -6.8% and RECQ1 inh-1 -9.9%.
CSc1nc2sc3c(c2c(=O)n1C)CCC3 was read as APEX1 inh 5.7% and BLM inh -0.1%.
`Cc1ccc(C2C(C#N)=C(N)Oc3c2oc(CO)cc3=O)o1` (stereo unspecified) gave APEX1 inh inconclusive, BLM inh -1.3%, TexasRed fluor -9.1%, RGS12 GoLoco inh 7.8%, TRb-SRC2 inh -0.7%, RECQ1 inh-1 39.8µM* and RECQ1 inh-2 7.9%.
COC(=O)c1sc2ccccc2c1NC(=O)c1ccc(S(=O)(=O)N2CCCCC2C)cc1 (stereo unspecified) was read as APEX1 inh -4.9%, BLM inh -4.4%, TexasRed fluor -4.5%, RGS12 GoLoco inh 4.0%, TRb-SRC2 inh -4.1%, RECQ1 inh-1 5.2%, RECQ1 inh conf 4.4% and ADP FP counter -5.2%.
O=C(COc1ccccc1)Nc1ccc(S(=O)(=O)Nc2ncccn2)cc1 was read as APEX1 inh -1.2%, BLM inh -8.8%, TexasRed fluor -0.4%, RGS12 GoLoco inh 0.9%, TRb-SRC2 inh 1.6% and RECQ1 inh-1 -2.2%.
Screening O=C(CSc1n[nH]c(-c2ccccc2)n1)c1ccc(O)c(O)c1 returned APEX1 inh inconclusive, BLM inh -2.5%, TexasRed fluor -6.7%, RGS12 GoLoco inh 1.3%, TRb-SRC2 inh -0.9%, RECQ1 inh-1 20µM* and RECQ1 inh-2 inconclusive.
For Cc1cc(C(=O)CSc2nnc(-c3ccccc3)n2-c2ccccc2)c(C)n1-c1ncn[nH]1 the results were APEX1 inh 1.1%, BLM inh -11.0%, TexasRed fluor 0.6%, RGS12 GoLoco inh 7.1%, TRb-SRC2 inh -25.1%, RECQ1 inh-1 35.5µM* and RECQ1 inh-2 inconclusive.
CN(Cc1ccccc1)C(=O)CCNS(=O)(=O)c1ccc2c(c1)oc(=O)n2C was read as APEX1 inh inconclusive, BLM inh -6.7%, TexasRed fluor -0.9%, RGS12 GoLoco inh 12.9%, TRb-SRC2 inh -8.0%, RECQ1 inh-1 35.5µM* and RECQ1 inh-2 inconclusive.
`Oc1ccc2oc3c(c2c1)CCCC3` gave APEX1 inh -4.3%, BLM inh -2.8%, TexasRed fluor -7.9%, RGS12 GoLoco inh 11.0%, TRb-SRC2 inh -3.9% and RECQ1 inh-1 -4.7%.
`COCCn1c(C)cc(C(=O)COC(=O)c2ccc(NC(=O)CC#N)cc2)c1C` gave APEX1 inh 7.7%, BLM inh -16.1%, TexasRed fluor 6.9%, RGS12 GoLoco inh 43.5%, TRb-SRC2 inh 8.8%, RECQ1 inh-1 31.6µM* and RECQ1 inh-2 -11.4%.
`O=c1[nH]nc(CNc2ccc(C(F)(F)F)cc2)c2ccccc12` gave APEX1 inh -1.5%, BLM inh -6.2%, TexasRed fluor -0.7%, RGS12 GoLoco inh 4.0%, TRb-SRC2 inh -10.1% and RECQ1 inh-1 -2.9%.
For COc1ccc2c(c1)[N+](=O)C(/C(C)=N/NC(N)=S)=C(C)[N+]2=O the results were RGS12 GoLoco inh 5.0%[14.2 µM].
CC(C)Oc1ccc(C2C(C#N)=C(N)Oc3c2oc(CO)cc3=O)cc1 (stereo unspecified) was read as APEX1 inh -5.9%, BLM inh -4.3%, TexasRed fluor -1.2%, RGS12 GoLoco inh -5.8%, TRb-SRC2 inh -0.3% and RECQ1 inh-1 -0.7%.
COc1cccc(Cn2c(=O)c(-c3ccc(F)cc3)nc3cnc(N4CCNCC4)nc32)c1 was read as APEX1 inh 0.2%, BLM inh -0.4%, RGS12 GoLoco inh -7.6% and RECQ1 inh-1 inactive.
CC1CN(C(=O)CCC(=O)NCc2ccccc2)c2ccccc2S1 (stereo unspecified) was read as APEX1 inh -11.3% and BLM inh 0.2%.
`COc1ccc2cc(C)c3nnc(SCC(=O)Nc4cc(OC)c(OC)cc4C(=O)O)n3c2c1` gave APEX1 inh 1.1%, BLM inh -1.4%, TexasRed fluor -0.5%, RGS12 GoLoco inh 5.2%, TRb-SRC2 inh 3.0%, RECQ1 inh-1 -2.5%, RECQ1 inh conf 21.2% and ADP FP counter -7.7%.
`CC/C=C\C/C=C\C/C=C\C/C=C\C/C=C\C/C=C\CCC(=O)O[C@H](COCCCCCCCCCCCCCCCC)COP(=O)([O-])OCC[N+](C)(C)C` gave APEX1 inh 0.1%, BLM inh -6.4%, TexasRed fluor 0.5%, RGS12 GoLoco inh 0.3%, TRb-SRC2 inh 4.4% and RECQ1 inh-1 -6.3%.
Cc1cccc(C(=O)OC2CCN(C)CC2)c1 was read as APEX1 inh -0.1%, BLM inh -4.1%, TexasRed fluor -3.7%, RGS12 GoLoco inh 13.4%, TRb-SRC2 inh -6.3% and RECQ1 inh-1 -3.3%.
`Cc1ccc(NC(=O)COC(=O)CNC(=O)c2cccc([N+](=O)[O-])c2)cc1S(=O)(=O)N1CCCCCC1` gave APEX1 inh inconclusive, BLM inh -8.6%, TexasRed fluor -0.1%, RGS12 GoLoco inh -13.0%, TRb-SRC2 inh 1.9%, RECQ1 inh-1 31.6µM* and RECQ1 inh-2 -15.6%.
